Most compounds without a hit are left out; they make up all but 3.5% or so of the library.
C8 TRAIL sens: viability loss with TRAIL in NB7+C8 cells, primary screen, TRAIL sensitizer project, cell-based, ATPlite luminescence | inhibition (viability loss, TRAIL sensitization), % at 10 µM | 1% of 360,000 active;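 active = compounds causing at least 50% loss of cell viability in the single-dose screen, relative to plate controls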
PPC-1+TRAIL kill: compounds killing PPC-1 cancer cells with TRAIL present, primary screen, TRAIL potentiator project, ATPLite luminescence, uHTS; PPC-1 cells + TRAIL, ATPLite viability luminescence; cell killing (% activity), % at 4 µM or 5 µM; 0.41% of 220,000 active; AID 1443, 2008;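 active = cell killing above 50% in the first pass at 4 µM, then a duplicate retest at 5 µM averaging 50% or more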;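 also: plate controls were cells with TRAIL plus DMSO for no effect and medium-only wells lacking cells for full effect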
TWEAK Fn14 block: inhibitors of TWEAK-Fn14 signaling, primary screen, luciferase reporter cells, uHTS; AID 1159606, 2016; inhibition, % at 10 µM; TWEAK-stimulated Fn14 reporter cells, luciferase luminescence, 8 h; 2% of 360,000 active; in the data active = inhibition above about 50%
Platelet DG rel: inhibitors of platelet dense granule secretion, primary screen, cell-based, MLPCN, human platelets. inhibition, %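 (compounds screened at 7.5 µM in platelet-rich plasma)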. AID 1663, 2009. human platelet-rich plasma, SFLLRN dense granule ATP release, luminescence. 0.22% of 300,000 active;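 active = mean replicate score, as percent of positive control, at or above 50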
HSP90 refold inh: HSP90 inhibitors, primary screen, cell lysate, luminescence; Rabbit reticulocyte lysate, luciferase refolding luminescence, 3 h; 0.91% of 290,000 active; Heat shock protein HSP 90 (rabbit reticulocyte lysate; luciferase refolding); inhibition, % at 5.6 µM;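 active = inhibition above the screen-wide mean plus 3 SD, computed separately per campaign, cut at about 16% in these data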;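 also: 0% = DMSO wells and 100% = 60 µM geldanamycin wells; inhibitors lower the luminescence because luciferase stays unfolded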
TROY NFkB inh: inhibitors of TROY-driven NF-kB signaling, primary screen, Q293 LMP1-TROYcd cells, NF-kB luciferase, uHTS; Q293 LMP1-TROYcd NF-kB luciferase reporter, 4 h; inhibition, % at 10 µM; 0.98% of 360,000 active;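 active = compounds whose plate-normalised and pattern-corrected inhibition of the luciferase reporter signal at the single screening dose is 50% or more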
Starred values were filed as active, the others as inactive; ? = inconclusive; . = no result shown; ! = not active in a repeat.

SMILES	C8 TRAIL sens	PPC-1+TRAIL kill	TWEAK Fn14 block	Platelet DG rel	HSP90 refold inh	TROY NFkB inh
Cc1ccc(-c2nc(S(=O)(=O)c3ccc(C)cc3)c(N3CCOCC3)o2)cc1	7	.	65*	1	0	14
N/C(=N\OC(=O)/C=C/c1ccccc1)c1ccncc1	-8	.	-12	-2	0	-21
Cc1cc(C)n2nc(C(=O)NCC(=O)Nc3ccc(F)c(F)c3)nc2n1	-12	.	8	-3	.	15
CCCN(CCC)c1ncnc2c1cnn2-c1ccc(OC)cc1	35	11	53*	-4	12	62*
N#Cc1c(NC(=O)c2ccccc2Cl)n(Cc2ccccc2)c2nc3ccccc3nc12	14	5	86*	.	6	65*
C[C@@H]1CN([C@H](C)CO)C(=O)CCCn2cc(nn2)CO[C@H]1CN(C)C(=O)Nc1ccc2c(c1)OCO2	4	.	-31	.	.	-13
CC1=NN(c2nc(-c3ccccc3)cs2)C(=O)C1	13	17	66*	-2	8	55*
COc1ccccc1-c1cn[nH]c1-c1ccc(OCc2ccccc2)cc1O	18	13	3	-3	0	20
Cc1cn(-c2cc(C(=O)Nc3ccc(C)c(NC(=O)C(=O)c4c[nH]c5ccccc45)c3)cc(C(F)(F)F)c2)cn1	26	3	52*!	-6	.	13
CCOc1ccc(C(=O)Nc2cc(C)c3c(=O)oc4ccccc4c3n2)cc1	56*	16	-4	-9	-1	-18
Cc1nnsc1C(=O)N/N=C/c1ccc2ccccc2c1O	17	60*	54*	-6	2	26
CC1=NN(c2ccccc2)C(=O)/C1=C\C=C\c1ccccc1	-1	8	94*	-1	1	49
NC(=S)N/N=C\c1c(OCc2ccccc2Cl)ccc2ccccc12	14	14	57*	-5	5	22
COc1cc(O)oc1C=Nc1ccc(Cl)cc1	-20	10	3	-7	-1	-27
N#C/C(=C\Nc1ccc2c(c1)OCCO2)c1nc2ccccc2[nH]1	27	16	61*	-2	6	66*
COc1ccc2nc(NC(=S)NC(=O)c3ccco3)sc2c1	72*	8	49	10	12	51*
O=S(=O)(Nc1ccccc1F)c1cccc(NC(=S)NCCN2CCOCC2)c1	-3	.	8	.	.	4
O=[N+]([O-])c1ccc2nc(-c3ccc(Cl)cc3)n(OCc3ccccc3)c2c1	17	-5	35	-6	-2	56*
O=C(COc1ccc(Cl)cc1Cl)NC(=S)N1CCCc2ccccc21	-29	31	58*	-1	2	10
Cc1ccc(S(=O)(=O)Nc2ccc3c(c2)OCCO3)cc1C	-4	7	87*	0	13	80*
Cc1csc2c(N3CCN(C(=O)Nc4ccc(Cl)c(Cl)c4)CC3)ncnc12	0	-6	16	2	-4	63*
Cc1ccccc1N(CC(=O)NCc1ccco1)C(=O)CCC(=O)Nc1nccs1	1	7	81*	-2	2	-9
COc1ccc([C@H]2C[C@@H](O)[C@H](n3cc(C4CC4)nn3)CN2CC2CCCCC2)cc1	-11	.	-7	.	.	-17
CCC(C)c1ccc(OCC(=O)Nc2ccc(CN3CCOCC3)cc2)cc1 (centres undefined)	19	.	2	-1	-2	10
O=C(Nc1nc2c(Br)cc(Br)cc2c(=O)s1)c1ccco1	-4	-12	62*	22	-1	4
SMILES	C8 TRAIL sens	PPC-1+TRAIL kill	TWEAK Fn14 block	Platelet DG rel	HSP90 refold inh	TROY NFkB inh
Cc1ccc(NC(=O)CSc2ccccc2NC(=O)c2ccccc2Cl)cc1Cl	3	-4	73*	0	-3	17
CCOC(=O)C1CCN(C(=O)CCc2c(C)nc3cc(-c4ccccc4)nn3c2C)CC1	15	5	2	-20	-1	-34
COc1ccc(/C=N/Nc2nc(C)c([N+](=O)[O-])c(N(C)c3ccccc3)n2)cc1OC	-14	16	82*	-4	0	.
Cc1nn(-c2ccccc2)c(/N=C/c2ccc(O)cc2)c1-c1ccccc1	53*	40	-26	-20	1	-75
CC(=O)c1sc(NC(=O)C2(F)C(F)(F)C(F)(F)C(F)(F)C(F)(F)C2(F)F)nc1C	47	9	65*	15	-1	62*
Oc1ccccc1CNc1ccc(Br)cn1	18	20	90*	28	-4	-40
COc1ccc(CCNC(=O)c2ccc(Cl)c(S(=O)(=O)N3CCCCCC3)c2)cc1	15	.	60*	.	.	44
CCOc1ncccc1C(=O)Nc1ccc(C)c(S(=O)(=O)N2CCCCCC2)c1	8	.	63*	.	.	28
CCN(CC(=O)Nc1ccc(OC)cc1)C(=O)c1ccc([N+](=O)[O-])cc1	1	22	-1	1	2	-4
C=CCn1c(SCC(=O)Nc2cccc(S(N)(=O)=O)c2)nnc1C1CCCCC1	1	.	12	.	.	3
CCc1ccc(OCC(O)CN2CCN(c3ccc(OC)cc3)CC2)cc1 (centres undefined)	-2	.	24	-6	2	10
C=CCNC(=O)COC(=O)c1c2c(nc3ccccc13)CCC2	14	.	39	-4	0	19
CCn1c(N)nc2c1c(=O)n(C)c(=O)n2C	12	12	12	-17	-1	2
COc1ccc(/C=C/C(=O)O)cc1S(=O)(=O)N1CCc2ccccc21	-4	.	9	0	0	9
O=C(CSc1ccc(F)cc1)N1CCC(c2nc3ccccc3s2)CC1	0	-9	31	-18	1	19
Cc1ccc([C@@H]2CC=C(C(=O)O)[C@H](c3ccc(C(C)(C)C)cc3)N2S(=O)(=O)c2ccc(C)cc2)cc1	13	.	52*	.	.	65*
CN(C)CCCNc1ccc(-c2cc(Nc3cccc(Cl)c3)ncn2)cn1	21	32	-28	-4	.	-25
COc1ccc(C)cc1CN1C(=O)c2ccccc2C1=O	-2	.	-20	-3	8	-18
COc1ccc(C(=O)NC2CCN(C(=O)NCc3ccccc3)CC2)cc1	-32	.	0	0	-3	-5
COc1ccc(C(=O)N/C(=C/c2ccc(Cl)cc2)C(=O)Nc2ccc(C(=O)O)cc2)cc1	-5	.	100*	2	-10	-24
O=C(O)CCN1C(=O)S/C(=C\c2cccnc2)C1=O	16	17	-2	-2	0	79*
CC(C)CNC(=O)C1(C)CCCN1C(=O)c1ccc2ccccc2n1 (centres undefined)	-14	.	-3	.	.	-12
COc1ccc(-c2cc(C(F)(F)F)nc(SCC(=O)N3CCOCC3)n2)cc1OC	-12	23	-18	?	-3	-13

Screening results (PubChem BioAssay)
